# Screens: PubChem BioAssay, several laboratories
# The list is not random: actives were taken first. Their share in the collection is about 4.9%.
# Platelet DG rel: platelet dense granule release activity. hit rate 0.22% among 300,000. AID 1663. inhibition, %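 (compounds screened at 7.5 µM in platelet-rich plasma)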. human platelet-rich plasma, SFLLRN dense granule ATP release, luminescence;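 active = mean replicate score, as percent of positive control, at or above 50; inconclusive = mean below 50 but at least one replicate at or above 50; inactive = mean and every replicate below 50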
# MPTP inh: inhibitors of mitochondrial permeability transition pore; isolated mouse mitochondria, Ca2+ swelling absorbance, 30 min; inhibition, % at 10 µM; hit rate 1.4% among 360,000; AID 602449;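 active = inhibition of 50% or more, scaled per plate between neutral and stimulator controls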
# HSF-1 act: increases HSF-1 driven luciferase reporter signal. NIH3T3-HGL HSF-1 luciferase reporter, MG132, 8 h; 100% = twice DMSO control signal. activation, % at 9 µM. hit rate 1.7% among 300,000;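 active = mean replicate activation of at least 50% with a set share of replicates each reaching 50%; inconclusive = only one of those two conditions met; inactive = mean below 50% and too few replicates reaching it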
# HSP90 refold inh: blocks HSP90-mediated luciferase refolding in reticulocyte lysate | Rabbit reticulocyte lysate, luciferase refolding luminescence, 3 h | hit rate 0.91% among 290,000 | inhibition, % at 5.6 µM;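 active = inhibition above the screen-wide mean plus 3 SD, computed separately per campaign, cut at about 16% in these data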;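 also: inhibitors lower the luminescence because luciferase stays unfolded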
# dFosB act: activators of mouse delta FosB homodimer; P13346; hit rate 0.99% among 340,000; purified delta FosB, TAMRA-CDK5 oligo fluorescence polarization; percent of positive-control signal above neutral wells; activation, % at 25 µM;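 active = mean activation above about 17%, with every replicate also reaching it, limit read from the data, passing the limit was not always enough; inconclusive = only one of the two conditions met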
# Target sequence (P13346 whole entry, looked up): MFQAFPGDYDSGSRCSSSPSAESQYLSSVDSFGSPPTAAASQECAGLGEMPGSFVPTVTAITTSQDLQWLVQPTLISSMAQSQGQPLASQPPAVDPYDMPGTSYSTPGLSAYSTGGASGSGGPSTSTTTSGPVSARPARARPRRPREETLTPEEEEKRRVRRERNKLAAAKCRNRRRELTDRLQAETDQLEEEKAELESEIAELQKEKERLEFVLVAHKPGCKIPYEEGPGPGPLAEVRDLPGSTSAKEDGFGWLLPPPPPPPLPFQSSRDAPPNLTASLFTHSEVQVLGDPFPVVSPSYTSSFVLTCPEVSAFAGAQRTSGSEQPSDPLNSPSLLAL
# HSF1 inh: HSF1 inhibition; NIH3T3-HGL HSE-luciferase, MG132-induced, luminescence 8 h; stronger effect = lower value; activity change, negative = inhibition, % at 7.5 µM (by protocol); hit rate 0.77% among 300,000;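 active = more than half of replicate wells show activity change below -50%, luminescence cut by over half; inconclusive = some wells, but at most half, below -50%; inactive = no replicate well below -50%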;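 also: luciferase reports HSF-1 transcriptional activity via heat shock element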
# MPTP counter: membrane potential counter-screen of mitochondrial pore inhibitors; inhibition, % at 10 µM; shares compounds with MPTP inh; hit rate 78% among 5,000; isolated mitochondria, Rhodamine 123 fluorescence; AID 624504; in the data active = inhibition above about 22%
# MPTP abs DR: dose response confirmation of mitochondrial permeability transition pore inhibitors | shares compounds with MPTP inh | hit rate 58% among 780 | AID 651561 | IC50, µM | isolated mitochondria swelling, absorbance; in the data active = IC50 below about 20 µM
# MPTP counter DR: MPTP inhibitor counter-screen activity, dose response | shares compounds with MPTP inh | isolated mitochondria counterscreen, fluorescence read-out | IC50, µM | hit rate 49% among 780 | AID 651564; in the data active = IC50 below about 80 µM
# Hits are given with their value; – = inactive; ? = inconclusive; · = no result given.
SMILES,Platelet DG rel,MPTP inh,HSF-1 act,HSP90 refold inh,dFosB act,HSF1 inh,MPTP counter,others
O=S(=O)(NCc1ccccc1)c1ccc(Cl)cc1,–,–,–,–,–,–,·,
Cc1cc(C(=O)CSc2nc(N)cc(=O)[nH]2)c(C)n1-c1ccc(OC(F)F)cc1,–,98.0,–,–,–,–,89.2,
CN(C)S(=O)(=O)c1cccc(NC(=S)NNC(=O)c2cc3ccccc3cc2O)c1,·,52,·,·,–,·,48,
O=C(CCN1C(=O)/C(=C/c2cccc(Br)c2)SC1=S)Nc1cccnc1,–,52.0,–,–,–,–,–,MPTP abs DR=–;MPTP counter DR=19.6
Cc1cc(Cl)ccc1NC(=S)NCCc1ccc(Cl)cc1,–,88,–,–,–,–,81,
COC(=O)Cn1c2ccc(Cl)cc2c2nc(C)sc21,–,–,–,–,–,–,·,
O[C@@H]1CN(Cc2ccc(-n3cccn3)cc2)CC[C@H]1N1CCN(c2ccccc2F)CC1,–,69,–,–,–,–,59,
N#CC1=C(N)N2C(=C(C#N)C13CCCCC3)SC1CCCCC12O (stereo unspecified),–,66.0,?,–,–,–,72.3,
Cc1cc(C)n(C(=O)/C(C#N)=N/Nc2cc(Cl)cc(Cl)c2)n1,–,103,–,–,–,–,94,
CC(=O)N1CCc2cc(S(=O)(=O)NCCC3=CCCCC3)ccc21,–,61,–,–,–,–,82,
Oc1ccc(Br)cc1/C=N/n1cnc2ccccc21,–,74,–,–,–,–,67,
CC(NC(=O)c1ccccc1)C(=O)OCC(=O)c1ccc(Br)cc1 (stereo unspecified),–,–,–,–,–,–,·,
CC(C)N(C(=O)N1CCN(c2ccnc3cc(Cl)ccc23)CC1)C(C)C,–,–,–,–,–,–,·,
O=C(CN1CCN(Cc2ccc(Cl)cc2)CC1)N/N=C/C=C/c1ccccc1[N+](=O)[O-],–,–,–,–,–,–,·,
O=C(NCCc1ccccc1)c1cc(-c2ccncc2)nc2ccc(S(=O)(=O)N3CCOCC3)cc12,–,–,–,–,–,–,·,
CSc1cccc(NC(=O)CCCOc2ccc(Cl)cc2C)c1,–,74.6,–,–,–,–,80.5,
N#CC(C#N)=C(Nc1ccc(F)cc1)SCc1cccc(Br)c1,–,91,–,–,–,–,89,
COCOCCn1cc(CN2CCS(=O)(=O)N(Cc3ccc(-c4ccc(Cl)c(Cl)c4)cc3)C(C)C2=O)nn1 (stereo unspecified),·,–,·,·,·,·,·,
N=C1C(=O)NC(=O)C1c1ccccc1 (stereo unspecified),·,–,·,·,–,·,·,
COc1ccc(-c2noc(CCC(=O)NCCc3ccccc3)n2)cc1,–,–,–,–,–,–,·,
O=C(Nc1ccncc1)Nc1ccc(Cl)cc1,–,55,–,–,–,–,98,
CC1=NN(c2ccccc2)C(=O)/C1=C/c1c(O)n(-c2ccc(F)cc2)[nH]c1=O,–,61,–,–,–,–,–,
Cc1cnccc1CNC(=O)CC1C(=O)NCCN1CC(C)(C)C (stereo unspecified),–,–,–,–,–,–,·,
CCc1ccc(OC)c(S(=O)(=O)Nc2ccc(Cc3ccncc3)cc2)c1,–,79.0,–,–,–,–,83.3,
O=[N+]([O-])c1ccc(N/N=C/c2ccccc2)c(F)c1,–,83,–,–,–,–,80,
SMILES,Platelet DG rel,MPTP inh,HSF-1 act,HSP90 refold inh,dFosB act,HSF1 inh,MPTP counter,others
CCCN1CCN(C(=S)Nc2ccc([N+](=O)[O-])cc2)CC1,–,59.9,–,–,–,–,66.2,
O=C(O)c1ccc(Oc2ccccc2)o1,–,–,–,–,–,–,·,
CCc1sc(C(=O)Nc2nc(-c3ccccn3)cs2)cc1C,·,68,·,·,–,·,–,
CCCC(=O)N1CCN(c2ccc(NC(=S)NC(=O)c3cccc(C)c3)cc2)CC1,–,77,–,–,–,–,56,
COc1ccc(CN2C(=O)CS/C2=N/N=C/c2cccs2)cc1,–,82,–,–,–,–,62,
CCOC(=O)c1c(C)[nH]c(C(=O)N/N=C/c2ccc(OC)c(OC)c2)c1C,–,–,–,–,–,–,·,
CCOC(=O)C1(Cc2cccc(OC)c2)CCCN(CCO)C1 (stereo unspecified),–,–,–,–,–,–,·,
O=C(CCc1cccc(Cl)c1)N1CCCC(Nc2ccccc2)C1 (stereo unspecified),–,–,–,–,–,–,·,
NC(=O)c1ccc(NC(=O)COC(=O)CC2Sc3ccccc3NC2=O)cc1 (stereo unspecified),·,–,·,·,–,·,·,
COc1ccccc1CNC(=O)c1cc(-c2ccccc2C)n(CC2CC(c3cccc([N+](=O)[O-])c3)=NO2)n1 (stereo unspecified),·,–,·,·,–,·,·,
S=C(Nc1cccc(Cl)c1)Nc1cccc2cnccc12,·,97,·,–,–,·,99,
COC(=O)c1ccc(/C=N/Nc2nc3ccccc3[nH]2)cc1,–,–,–,–,–,–,·,
CC(C)N1CC2(CC(c3ccc(Cl)cc3Cl)=NO2)CN1C(=O)c1ccc(C(C)(C)C)cc1 (stereo unspecified),·,52,·,·,·,·,–,MPTP abs DR=8.8;MPTP counter DR=29
CCCCCCCCCCn1ccc(=N)cc1,–,65,–,–,–,–,90,
CC(=O)N1CC=CC1(CC(C)C)C(=O)NCCN1CCOCC1 (stereo unspecified),–,–,–,–,–,–,·,
O=C(Nc1ccc(Cl)cc1)N1CCN(c2ccccc2)CC1,·,65.9,–,–,–,–,74.8,
CCCCCCn1c(SCC(=O)NC2CCS(=O)(=O)C2)nc2ccccc2c1=O (stereo unspecified),·,–,·,·,·,·,·,
S=C(Nc1ccc(Br)cc1)Nc1ccc2c(c1)OCCO2,–,81,–,–,–,–,106,
Cc1cccc(C)c1NS(=O)(=O)c1ccc2c(c1)NC(=O)CO2,–,–,–,–,–,–,·,
CCOC(=O)c1c(-c2ccccc2)csc1NC(=O)CSc1nnc(C)s1,–,67,–,–,–,–,46,
CN(C)CC1CCCCC1OC(=O)c1ccc(S(=O)(=O)N(C)c2ccccc2)cc1 (stereo unspecified),–,81,–,–,–,–,–,MPTP abs DR=12;MPTP counter DR=61
CC(=O)Nc1cc(=O)c2cccnc2[nH]1,·,–,·,·,–,·,·,
COc1cc2c(c(Br)c1N)-c1cc(Br)c(N)cc1C2=O,·,–,·,·,·,·,·,
O=C(NC1CCCCC1)C(c1ccccc1)N(C(=O)c1csnn1)C1CCCC1 (stereo unspecified),–,–,–,–,–,–,·,
COC(=O)c1cnc(SCC(=O)c2ccccc2)n1C,–,–,–,–,–,–,·,
